Results filed as inconclusive are left out. A call without a number means that no potency is given here. Active and inactive are the calls of the source. Calls follow the shape of the full dose curve; tested in HEK293 reporter line.
assay: qHTS for Inhibitors of the Functional Ribonucleoprotein Complex (vRNP) of Lymphocytic Choriomeningitis Arenaviruses (LCMV): Viability assay - alamar blue signal for LCMV Primary Screen (AID 1347085); settings: alamar blue viability counter-screen, LCMV vRNP screen cells; series mostly up to 57.5 µM; also: nearly all actives have a fitted effect of over 80% in size
Potency is read from the fitted curve at half-maximal effect.

Which Potency does the source give for CNC(=O)c1ccccc1Nc1nc(Nc2ccc(N3CCOCC3)cc2OC)ncc1Cl here?
Its Potency is 2.73 µM (active).

With Cc1nc(NC(=O)N2CCC[C@@H]2C(N)=O)sc1-c1ccnc(C(C)(C)C(F)(F)F)c1 as the compound, how does the Potency read?
Its Potency is “inactive”.

Which Potency does the source give for CN[C@@H]1C[C@H]2O[C@@](C)([C@H]1OC)n1c3ccccc3c3c4c(c5c6ccccc6n2c5c31)C(=O)N[C@H]4O here?
Its Potency is 2.73 µM (active).

For O=C1NC2C(=CC(O)C(O)C2O)c2cc3c(cc21)OCO3 (centres undefined), which Potency is on record?
Its Potency is 0.282 µM (active).

Which Potency does the source give for CC[C@H]1OC(=O)[C@H](C)[C@@H](O[C@H]2C[C@@](C)(OC)[C@@H](O)[C@H](C)O2)[C@H](C)[C@@H](O[C@@H]2O[C@H](C)C[C@H](N(C)C)[C@H]2O)[C@](C)(O)C[C@H](C)C(=NOCOCCOC)[C@H](C)[C@@H](O)[C@]1(C)O here?
The Potency was “inactive”.

For CCCCC1CCC(=O)O1 (centres undefined), which Potency is on record?
The Potency was “inactive”.

With CC(=CCOc1ccc2ccc(=O)oc2c1)C1=CC(=O)C(C)(C)O1 as the compound, how does the Potency read?
The Potency was “inactive”.

For O=C(O)CO.[NH2-].[NH2-].[Pt+2], which Potency is on record?
Its Potency is “inactive”.

Which Potency does the source give for C=Cc1ncc(OC)c2c1[nH]c1ccccc12 here?
Its Potency is “inactive”.
